Measurements taken from PubChem BioAssay (NCATS).
Inconclusive results are not listed. Entries that show only a call come without a potency. Calls of active or inactive are those of the source. Calls follow the shape of the dose curve; as a rule, active = well fitted cell-killing curve with a large enough effect; inconclusive = small, poorly fitted or top-dose-only effect; inactive = flat fitted curve, though single readings scatter.

assay: qHTS of pediatric cancer cell lines to identify multiple opportunities for drug repurposing: Primary screen for TC32 cells (AID 1347089); settings: TC32 Ewing sarcoma viability, CellTiter-Glo luminescence, 48 h; series mostly up to 45.8 µM; also: nearly all actives have a fitted effect of over 60% in size
From the text: Drug repurposing or repositioning has been offered as a strategy for drug development in oncology programs. This approach has special potential for childhood cancers and other rare or orphan diseases, where the expected return on new drug development has been a disincentive to pharmaceuticals.
In this project we exploit the poly-pharmacology of drugs to discover new indications via phenotypic screening of a panel of 19 well-characterized cell lines derived from solid tumors seen in children and adolescents. The goal is to identify approved drugs with previously unrecognized anticancer properties that has the potential to reveal new mechanisms and biological processes involved in carcinogenesis or drug resistance. We employed a titration-based paradigm (quantitative high-throughput screening or qHTS), where all compounds were tested at multiple concentrations for their effect on cell viability. Concentration-response curves (CRCs) were derived directly from the primary screen, and both potency and efficacy values were used to identify compounds with robust bioactivity profiles. We screened the NIH Chemical Genomics Center (NCGC) Pharmaceutical Collection (NPC) and Mechanism Interrogation Plate (MIPE) small molecule collections of approved and investigational compounds against these cell lines; and measured metabolically active cells after 48 hours of compound treatment as a proxy for cell viability.
Assay Submitter: Nathalia J. Martinez, National Center for Advancing Translational Sciences, National Institutes of Health, Rockville, MD, USA; email: natalia.martinez@nih.gov
[1] Shen, M et al. Quantitative high-throughput phenotypic screening of pediatric cancer cell lines identifies multiple opportunities for drug repurposing. Oncotarget 2017 Dec 19;9(4):4758-4772. PMID 29435139.
The cells were obtained from University of North Carolina (UNC), Pediatric Preclinical Testing Program (PPT), and Coriell Institute (CI).
qHTS cell viability assay:
Cells were assayed in growth media at a density of 500-1,000 cells/well. Five microliters of cells were dispensed into 1,536-well, white, solid-bottom, TC-treated plates (Greiner Bio One) using a multidrop dispenser and incubated at 37 degrees C, 5% CO2, under a humidified atmosphere for 5 hours. Twenty-three nanoliters of compounds and controls (neutral control DMSO or positive control bortezomib at final concentration of 2.3 uM) were subsequently transferred by Kalypsys pintool. For primary screens, the MIPE collection was tested at 11-point dilutions (final concentrations range from 0.78 nM to 46 µM) and the NPC collection at 8-point dilutions (final concentrations range from 0.59 nM to 46 µM). Compounds tested in follow-up screens were assayed at 11-point dilutions. Cells were incubated for 48 hours, followed by addition of 3 uL of CellTiter-Glo (Promega). After a 15min incubation at room temperature, samples were analyzed for luminescence intensity using a ViewLux High-throughput CCD imager equipped with clear filters.
Potency is read from the fitted curve at half-maximal effect.

Q: With CC(C)CN(C[C@@H](O)[C@H](Cc1ccccc1)NC(=O)O[C@H]1CO[C@H]2OCC[C@H]21)S(=O)(=O)c1ccc(N)cc1 as the compound, how does the Potency read?
A: inactive

Q: With C[C@@H]1CC=CC=CC=CC=C[C@@H](O[C@@H]2O[C@H](C)[C@@H](O)[C@H](N)[C@H]2O)C[C@@H]2O[C@](O)(C[C@@H](O)C[C@@H]3O[C@@H]3C=CC(=O)O1)C[C@H](O)[C@@H]2C(=O)O as the compound, how does the Potency read?
A: inactive

Q: With Cc1ccccc1C(=O)c1ccc(Nc2ccc(Br)cc2N)cc1Cl as the compound, how does the Potency read?
A: inactive

Q: With N#Cc1c(N(CC(=O)O)CC(=O)O)sc(C(=O)O)c1CC(=O)O as the compound, how does the Potency read?
A: inactive

Q: Which Potency does the source give for COC1CCC(C(=O)c2ccc3nc4c(cc3c2)CCCO4)CC1 (stereo not given) here?
A: inactive

Q: For CC(C)(CO)[C@@H](O)C(=O)NCCC(=O)O, which Potency is on record?
A: inactive

Q: With COc1ccc2nc3cc(Cl)ccc3c(Nc3cc(CN4CCCC4)c(O)c(CN4CCCC4)c3)c2n1 as the compound, how does the Potency read?
A: inactive

Q: For Cc1ccc2c(=O)c3cccc(CC(=O)O)c3oc2c1C, which Potency is on record?
A: inactive

Q: For CN1CCN(c2ncc(-c3cc(Cl)cc(Cl)c3Cl)c(N)n2)CC1, which Potency is on record?
A: inactive

Q: With O=C(O)C1=NC(C(=O)O)CC(C=CN2c3cc(O)c(OC4OC(CO)C(O)C(O)C4O)cc3CC2C(=O)O)=C1 (stereo not given) as the compound, how does the Potency read?
A: inactive

Q: With O=C(O)Cc1cccc(OCCCN(Cc2cccc(C(F)(F)F)c2Cl)CC(c2ccccc2)c2ccccc2)c1 as the compound, how does the Potency read?
A: inactive

Q: With COc1nc(C)cnc1NS(=O)(=O)c1cccnc1-c1ccc(-c2nnco2)cc1 as the compound, how does the Potency read?
A: inactive

Q: For O=C(CO)N1CCC(c2[nH]nc(-c3ccc(Cl)cc3)c2-c2ccncn2)CC1, which Potency is on record?
A: inactive

Q: For CCOC(=O)N1CCN([N+]([O-])=NOc2cc(ON=[N+]([O-])N3CCN(C(=O)OCC)CC3)c([N+](=O)[O-])cc2[N+](=O)[O-])CC1, which Potency is on record?
A: inactive

Q: With N#CC1(c2cccc(C(=O)Nc3cc(Oc4ccc5nc(NC(=O)C6CC6)sc5n4)ccc3F)c2Cl)CC1 as the compound, how does the Potency read?
A: inactive

Q: With C[C@@H](O)[C@H]1C(=O)N2C(C(=O)OCOC(=O)C(C)(C)C)=C(SC3CN(C4=NCCS4)C3)[C@H](C)[C@H]12 as the compound, how does the Potency read?
A: inactive

Q: Which Potency does the source give for c1ccc(CNc2nc(N3CCOc4ccccc43)nc3c2CCCC3)cc1 here?
A: inactive

Q: With NCC1CCC(C(=O)O)CC1 (stereo not given) as the compound, how does the Potency read?
A: inactive

Q: For CCn1c(-c2nonc2N)nc2cncc(CNC3CCNCC3)c21, which Potency is on record?
A: inactive

Q: For CCCCCOC(=O)Nc1nc(=O)n([C@@H]2O[C@H](C)[C@@H](O)C2O)cc1F (stereo not given in full), which Potency is on record?
A: inactive

Q: For CN1CCC[C@H]1CCO[C@](C)(c1ccccc1)c1ccc(Cl)cc1, which Potency is on record?
A: inactive

Q: Which Potency does the source give for O=C(Nc1ccccc1)Nc1ccc(-c2ccc(C(=O)[C@H]3CCC[C@H]3C(=O)O)cc2)cc1 here?
A: inactive

Q: For CC(=O)OCC(=O)[C@@]12OC(C)(C)O[C@H]1C[C@H]1[C@@H]3C[C@H](F)C4=CC(=O)C=C[C@]4(C)[C@@]3(F)[C@@H](O)C[C@@]12C, which Potency is on record?
A: inactive

Q: For CC(=O)NCCC(=O)N[C@@H](CCC(N)=O)C(=O)N[C@@H](CO)C(=O)N[C@@H](CCC(N)=O)C(=O)N[C@@H](CCC(N)=O)C(=O)N[C@H](C(=O)N[C@@H](Cc1ccccc1)C(=O)N[C@]1(C)CCCCCCC=CCCC[C@@](C)(C(=O)N[C@@H](CCC(N)=O)C(=O)N[C@@H](CC(N)=O)C(N)=O)NC(=O)[C@H](CC(C)C)NC(=O)[C@H](CC(C)C)NC(=O)[C@@H](CCCNC(=N)N)NC(=O)[C@H](Cc2c[nH]c3ccccc23)NC(=O)[C@H](CC(C)C)NC(=O)[C@H](CC(N)=O)NC1=O)[C@H](C)O, which Potency is on record?
A: inactive

Q: With CC[C@H](C)C(=O)O[C@H]1C[C@H](O)C=C2C=C[C@H](C)[C@H](CC[C@@H](O)C[C@@H](O)CC(=O)O)[C@H]21 as the compound, how does the Potency read?
A: inactive

Q: Which Potency does the source give for O=C(O)c1nc(=O)[nH]c(=O)[nH]1 here?
A: inactive

Q: Which Potency does the source give for CC1=C(C(=O)Nc2cc3cn[nH]c3cc2F)C(c2ccc(C(F)(F)F)cc2)CC(=O)N1 (stereo not given) here?
A: inactive

Q: For Cc1c(C(=O)Nc2ccc(N3C[C@@H](C)O[C@@H](C)C3)nc2)cccc1-c1ccc(OC(F)(F)F)cc1, which Potency is on record?
A: inactive

Q: Which Potency does the source give for O=C(CC12CC3CC(CC(C3)C1)C2)Nc1cccc2nc(NCCNCCO)ccc12 here?
A: inactive

Q: With O=c1[nH]c(=O)n([C@H]2C[C@@H](O)[C@@H](CO)O2)cc1C(F)(F)F as the compound, how does the Potency read?
A: 7.39 µM (active)

Q: With CC1(C)[C@H]2CC[C@]3(C)[C@@H](C(=O)C=C4[C@@H]5C[C@@](C)(C(=O)O)CC[C@]5(C)CC[C@]43C)[C@@]2(C)CC[C@@H]1O as the compound, how does the Potency read?
A: inactive

Q: For N=C1SC(=Cc2ccc(-c3ccc4c(c3)C(=O)NC4=O)o2)C(=O)N1c1ccc(Br)cc1, which Potency is on record?
A: inactive

Q: For CC[C@H](C)n1cc(C)c2c(C(=O)NCc3c(C)cc(C)[nH]c3=O)cc(-c3ccc(N4CCNCC4)nc3)cc21, which Potency is on record?
A: inactive

Q: Which Potency does the source give for C[C@@]1(C(=O)Nc2ccc(F)nc2)CCCN1c1nc(Nc2cc(C3CC3)[nH]n2)c2cccn2n1 here?
A: 0.165 µM (active)

Q: Which Potency does the source give for CCNC(=O)[C@H]1O[C@@H](n2cnc3c(N)nc(NCCc4ccc(CCC(=O)O)cc4)nc32)[C@H](O)[C@H]1O here?
A: inactive

Q: With CCNC(=O)CCCC=CC[C@@H]1[C@H](C=CC(O)CCc2ccccc2)[C@@H](O)C[C@@H]1O (stereo not given in full) as the compound, how does the Potency read?
A: inactive

Q: With CCN1CCC(n2cc(CNc3cc(Cl)c4ncc(C#N)c(Nc5ccc(F)c(Cl)c5)c4c3)nn2)CC1 as the compound, how does the Potency read?
A: inactive

Q: For CN1[C@H]2CC[C@H]1CC(OC(=O)c1c[nH]c3ccccc13)C2 (stereo not given in full), which Potency is on record?
A: inactive

Q: Which Potency does the source give for CC[C@@H]([C@H](C)O)n1ncn(-c2ccc(N3CCN(c4ccc(OCC5CO[C@@](Cn6cncn6)(c6ccc(F)cc6F)C5)cc4)CC3)cc2)c1=O (stereo not given in full) here?
A: inactive

Q: With C[C@]12C=CC(=O)C=C1CC[C@@H]1[C@@H]2[C@@H](O)C[C@@]2(C)[C@@H]1CC[C@]2(O)C(=O)CO as the compound, how does the Potency read?
A: inactive
